Measured values from the supplement of paper PMC11732987, “Enantioselective OTUD7B fragment discovery through chemoproteomics screening and high-throughput optimisation” (Communications Chemistry, 2025).

Tests used:
Assay in all cases: log2 ratio of Biotin-Ahx-Ub-VS probe labelling (fragment/DMSO); higher = less target engagement (more negative = stronger competition), active = hit call of the paper (q ≤ 0.05, log2 ratio ≤ -1)
Settings in all cases: compound concentration: 200 uM; treatment time: 3 h
USP34 = USP34 (UniProt Q70CQ2)
Outline: (§1)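 Labelled DUBs from HEK293T lysate were NeutrAvidin-enriched, digested with LysC and trypsin, and run by diaPASEF LC-MS/MS. Before that, each 495 µg sample in Tris/CHAPS/IGEPAL buffer with protease inhibitors was treated in triplicate with fragment at 200 µM or vehicle for 3 h, then with Biotin-Ahx-Ub-VS at 0.5 µM final for 1 h. Values are average log2 ratios of fragment over vehicle by unpaired t-test, based on global-median-normalised Spectronaut label-free quantities from proteins with ≥2 unique peptides.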

USP36 = molecular target: T1, USP36 (UniProt Q9P275)
T1 sequence (whole entry): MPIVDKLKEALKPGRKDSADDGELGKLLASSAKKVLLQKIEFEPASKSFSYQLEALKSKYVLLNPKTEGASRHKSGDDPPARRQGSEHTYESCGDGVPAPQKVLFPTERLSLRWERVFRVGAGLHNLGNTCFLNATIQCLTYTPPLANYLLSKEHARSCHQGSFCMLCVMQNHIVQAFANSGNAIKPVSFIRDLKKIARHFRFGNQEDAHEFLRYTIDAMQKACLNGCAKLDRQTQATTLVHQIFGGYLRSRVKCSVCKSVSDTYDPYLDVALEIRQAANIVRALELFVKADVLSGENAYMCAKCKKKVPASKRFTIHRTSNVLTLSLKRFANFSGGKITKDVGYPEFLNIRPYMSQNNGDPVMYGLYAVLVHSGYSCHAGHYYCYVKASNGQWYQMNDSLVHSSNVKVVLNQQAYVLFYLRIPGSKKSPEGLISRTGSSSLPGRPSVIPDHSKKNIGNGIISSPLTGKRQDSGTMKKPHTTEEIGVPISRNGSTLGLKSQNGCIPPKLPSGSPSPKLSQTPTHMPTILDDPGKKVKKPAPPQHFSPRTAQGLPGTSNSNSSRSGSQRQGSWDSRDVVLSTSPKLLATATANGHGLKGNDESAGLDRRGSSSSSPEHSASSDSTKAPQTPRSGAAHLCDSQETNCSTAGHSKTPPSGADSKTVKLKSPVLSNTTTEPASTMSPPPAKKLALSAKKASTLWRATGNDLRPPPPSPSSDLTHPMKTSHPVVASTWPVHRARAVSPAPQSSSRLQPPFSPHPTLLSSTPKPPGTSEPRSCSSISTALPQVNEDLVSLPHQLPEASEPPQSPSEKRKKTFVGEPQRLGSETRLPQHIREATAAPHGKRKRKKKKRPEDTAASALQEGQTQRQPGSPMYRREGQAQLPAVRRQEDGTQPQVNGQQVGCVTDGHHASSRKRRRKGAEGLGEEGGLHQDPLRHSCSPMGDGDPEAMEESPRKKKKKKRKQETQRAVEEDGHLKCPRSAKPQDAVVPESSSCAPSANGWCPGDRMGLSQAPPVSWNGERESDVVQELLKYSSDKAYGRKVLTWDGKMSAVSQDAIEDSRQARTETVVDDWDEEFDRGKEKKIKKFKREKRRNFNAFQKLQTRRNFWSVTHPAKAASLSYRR
Outline: as §1

USP38 = molecular target: T2, USP38 (UniProt Q8NB14)
T2 sequence (whole entry): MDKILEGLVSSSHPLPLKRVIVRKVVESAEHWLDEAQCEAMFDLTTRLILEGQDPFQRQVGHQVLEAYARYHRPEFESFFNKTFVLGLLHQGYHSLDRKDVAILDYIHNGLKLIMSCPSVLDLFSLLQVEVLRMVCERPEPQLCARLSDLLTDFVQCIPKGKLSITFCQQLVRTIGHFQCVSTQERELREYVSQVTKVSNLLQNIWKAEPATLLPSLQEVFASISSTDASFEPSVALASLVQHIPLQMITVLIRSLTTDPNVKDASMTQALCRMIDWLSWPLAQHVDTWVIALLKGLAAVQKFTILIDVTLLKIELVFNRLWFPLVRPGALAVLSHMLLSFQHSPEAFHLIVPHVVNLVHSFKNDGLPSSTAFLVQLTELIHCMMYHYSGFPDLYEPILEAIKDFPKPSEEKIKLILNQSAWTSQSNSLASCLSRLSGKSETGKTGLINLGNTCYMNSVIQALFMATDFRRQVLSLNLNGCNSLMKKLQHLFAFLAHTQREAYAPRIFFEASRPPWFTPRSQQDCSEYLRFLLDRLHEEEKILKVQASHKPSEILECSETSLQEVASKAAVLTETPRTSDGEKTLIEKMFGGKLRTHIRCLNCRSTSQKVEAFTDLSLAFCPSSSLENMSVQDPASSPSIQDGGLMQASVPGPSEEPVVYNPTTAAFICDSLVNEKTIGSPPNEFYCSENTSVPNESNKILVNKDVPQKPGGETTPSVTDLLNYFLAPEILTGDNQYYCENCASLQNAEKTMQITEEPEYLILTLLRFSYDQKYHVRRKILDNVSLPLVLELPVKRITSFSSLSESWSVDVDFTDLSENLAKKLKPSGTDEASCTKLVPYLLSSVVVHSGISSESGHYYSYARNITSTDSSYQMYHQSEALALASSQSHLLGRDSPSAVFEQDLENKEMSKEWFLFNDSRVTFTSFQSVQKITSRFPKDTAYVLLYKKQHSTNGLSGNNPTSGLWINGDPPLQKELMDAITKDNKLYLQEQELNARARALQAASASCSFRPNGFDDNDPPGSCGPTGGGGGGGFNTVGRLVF
Outline: as §1

USP39 = molecular target: T3, USP39 (UniProt Q53GS9)
T3 sequence (whole entry): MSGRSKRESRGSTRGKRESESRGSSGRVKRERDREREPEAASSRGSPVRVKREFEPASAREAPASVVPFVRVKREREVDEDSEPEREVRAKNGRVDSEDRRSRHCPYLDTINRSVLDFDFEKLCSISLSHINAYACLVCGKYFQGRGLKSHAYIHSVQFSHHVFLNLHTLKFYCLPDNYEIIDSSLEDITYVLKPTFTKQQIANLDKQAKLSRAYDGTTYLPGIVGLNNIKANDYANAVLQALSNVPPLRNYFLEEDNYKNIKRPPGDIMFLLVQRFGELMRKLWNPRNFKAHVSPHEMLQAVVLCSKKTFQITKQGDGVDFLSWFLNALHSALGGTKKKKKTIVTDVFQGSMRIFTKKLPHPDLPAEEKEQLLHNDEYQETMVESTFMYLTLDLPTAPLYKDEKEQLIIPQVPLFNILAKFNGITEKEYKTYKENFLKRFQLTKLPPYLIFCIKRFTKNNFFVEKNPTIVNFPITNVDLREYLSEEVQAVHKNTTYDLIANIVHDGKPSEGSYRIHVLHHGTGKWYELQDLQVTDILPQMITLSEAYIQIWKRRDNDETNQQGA
Outline: as §1

USP4 = molecular target: T4, USP4 (UniProt Q13107)
T4 sequence (whole entry): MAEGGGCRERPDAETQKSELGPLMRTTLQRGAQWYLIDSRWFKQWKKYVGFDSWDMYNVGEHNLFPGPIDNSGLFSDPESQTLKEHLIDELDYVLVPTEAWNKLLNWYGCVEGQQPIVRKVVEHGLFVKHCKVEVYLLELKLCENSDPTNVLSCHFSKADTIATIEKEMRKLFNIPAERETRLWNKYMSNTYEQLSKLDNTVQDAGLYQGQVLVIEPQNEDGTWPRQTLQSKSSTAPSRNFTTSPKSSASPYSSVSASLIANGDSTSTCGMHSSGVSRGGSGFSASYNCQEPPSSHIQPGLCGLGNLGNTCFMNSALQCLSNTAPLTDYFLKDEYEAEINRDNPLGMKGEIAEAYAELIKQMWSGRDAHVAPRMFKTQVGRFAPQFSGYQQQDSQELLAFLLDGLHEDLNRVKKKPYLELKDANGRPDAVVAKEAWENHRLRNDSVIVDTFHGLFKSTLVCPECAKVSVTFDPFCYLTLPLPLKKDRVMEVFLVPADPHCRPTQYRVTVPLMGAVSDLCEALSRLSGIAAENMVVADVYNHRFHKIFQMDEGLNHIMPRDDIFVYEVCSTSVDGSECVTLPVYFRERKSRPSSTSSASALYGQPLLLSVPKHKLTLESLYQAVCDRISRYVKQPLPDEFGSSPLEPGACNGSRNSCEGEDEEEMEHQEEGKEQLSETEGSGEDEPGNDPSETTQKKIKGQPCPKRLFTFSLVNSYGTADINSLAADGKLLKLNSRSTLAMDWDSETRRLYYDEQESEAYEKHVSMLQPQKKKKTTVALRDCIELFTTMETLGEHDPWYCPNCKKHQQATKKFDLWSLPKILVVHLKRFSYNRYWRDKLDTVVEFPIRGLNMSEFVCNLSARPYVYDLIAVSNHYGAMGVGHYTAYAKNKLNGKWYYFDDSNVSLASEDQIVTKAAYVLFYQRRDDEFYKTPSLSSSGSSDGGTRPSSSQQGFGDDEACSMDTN
Outline: as §1

Measured: log2 ratio of Biotin-Ahx-Ub-VS probe labelling

Sequence of USP34 (Q70CQ2 whole entry, the tested form may be a part): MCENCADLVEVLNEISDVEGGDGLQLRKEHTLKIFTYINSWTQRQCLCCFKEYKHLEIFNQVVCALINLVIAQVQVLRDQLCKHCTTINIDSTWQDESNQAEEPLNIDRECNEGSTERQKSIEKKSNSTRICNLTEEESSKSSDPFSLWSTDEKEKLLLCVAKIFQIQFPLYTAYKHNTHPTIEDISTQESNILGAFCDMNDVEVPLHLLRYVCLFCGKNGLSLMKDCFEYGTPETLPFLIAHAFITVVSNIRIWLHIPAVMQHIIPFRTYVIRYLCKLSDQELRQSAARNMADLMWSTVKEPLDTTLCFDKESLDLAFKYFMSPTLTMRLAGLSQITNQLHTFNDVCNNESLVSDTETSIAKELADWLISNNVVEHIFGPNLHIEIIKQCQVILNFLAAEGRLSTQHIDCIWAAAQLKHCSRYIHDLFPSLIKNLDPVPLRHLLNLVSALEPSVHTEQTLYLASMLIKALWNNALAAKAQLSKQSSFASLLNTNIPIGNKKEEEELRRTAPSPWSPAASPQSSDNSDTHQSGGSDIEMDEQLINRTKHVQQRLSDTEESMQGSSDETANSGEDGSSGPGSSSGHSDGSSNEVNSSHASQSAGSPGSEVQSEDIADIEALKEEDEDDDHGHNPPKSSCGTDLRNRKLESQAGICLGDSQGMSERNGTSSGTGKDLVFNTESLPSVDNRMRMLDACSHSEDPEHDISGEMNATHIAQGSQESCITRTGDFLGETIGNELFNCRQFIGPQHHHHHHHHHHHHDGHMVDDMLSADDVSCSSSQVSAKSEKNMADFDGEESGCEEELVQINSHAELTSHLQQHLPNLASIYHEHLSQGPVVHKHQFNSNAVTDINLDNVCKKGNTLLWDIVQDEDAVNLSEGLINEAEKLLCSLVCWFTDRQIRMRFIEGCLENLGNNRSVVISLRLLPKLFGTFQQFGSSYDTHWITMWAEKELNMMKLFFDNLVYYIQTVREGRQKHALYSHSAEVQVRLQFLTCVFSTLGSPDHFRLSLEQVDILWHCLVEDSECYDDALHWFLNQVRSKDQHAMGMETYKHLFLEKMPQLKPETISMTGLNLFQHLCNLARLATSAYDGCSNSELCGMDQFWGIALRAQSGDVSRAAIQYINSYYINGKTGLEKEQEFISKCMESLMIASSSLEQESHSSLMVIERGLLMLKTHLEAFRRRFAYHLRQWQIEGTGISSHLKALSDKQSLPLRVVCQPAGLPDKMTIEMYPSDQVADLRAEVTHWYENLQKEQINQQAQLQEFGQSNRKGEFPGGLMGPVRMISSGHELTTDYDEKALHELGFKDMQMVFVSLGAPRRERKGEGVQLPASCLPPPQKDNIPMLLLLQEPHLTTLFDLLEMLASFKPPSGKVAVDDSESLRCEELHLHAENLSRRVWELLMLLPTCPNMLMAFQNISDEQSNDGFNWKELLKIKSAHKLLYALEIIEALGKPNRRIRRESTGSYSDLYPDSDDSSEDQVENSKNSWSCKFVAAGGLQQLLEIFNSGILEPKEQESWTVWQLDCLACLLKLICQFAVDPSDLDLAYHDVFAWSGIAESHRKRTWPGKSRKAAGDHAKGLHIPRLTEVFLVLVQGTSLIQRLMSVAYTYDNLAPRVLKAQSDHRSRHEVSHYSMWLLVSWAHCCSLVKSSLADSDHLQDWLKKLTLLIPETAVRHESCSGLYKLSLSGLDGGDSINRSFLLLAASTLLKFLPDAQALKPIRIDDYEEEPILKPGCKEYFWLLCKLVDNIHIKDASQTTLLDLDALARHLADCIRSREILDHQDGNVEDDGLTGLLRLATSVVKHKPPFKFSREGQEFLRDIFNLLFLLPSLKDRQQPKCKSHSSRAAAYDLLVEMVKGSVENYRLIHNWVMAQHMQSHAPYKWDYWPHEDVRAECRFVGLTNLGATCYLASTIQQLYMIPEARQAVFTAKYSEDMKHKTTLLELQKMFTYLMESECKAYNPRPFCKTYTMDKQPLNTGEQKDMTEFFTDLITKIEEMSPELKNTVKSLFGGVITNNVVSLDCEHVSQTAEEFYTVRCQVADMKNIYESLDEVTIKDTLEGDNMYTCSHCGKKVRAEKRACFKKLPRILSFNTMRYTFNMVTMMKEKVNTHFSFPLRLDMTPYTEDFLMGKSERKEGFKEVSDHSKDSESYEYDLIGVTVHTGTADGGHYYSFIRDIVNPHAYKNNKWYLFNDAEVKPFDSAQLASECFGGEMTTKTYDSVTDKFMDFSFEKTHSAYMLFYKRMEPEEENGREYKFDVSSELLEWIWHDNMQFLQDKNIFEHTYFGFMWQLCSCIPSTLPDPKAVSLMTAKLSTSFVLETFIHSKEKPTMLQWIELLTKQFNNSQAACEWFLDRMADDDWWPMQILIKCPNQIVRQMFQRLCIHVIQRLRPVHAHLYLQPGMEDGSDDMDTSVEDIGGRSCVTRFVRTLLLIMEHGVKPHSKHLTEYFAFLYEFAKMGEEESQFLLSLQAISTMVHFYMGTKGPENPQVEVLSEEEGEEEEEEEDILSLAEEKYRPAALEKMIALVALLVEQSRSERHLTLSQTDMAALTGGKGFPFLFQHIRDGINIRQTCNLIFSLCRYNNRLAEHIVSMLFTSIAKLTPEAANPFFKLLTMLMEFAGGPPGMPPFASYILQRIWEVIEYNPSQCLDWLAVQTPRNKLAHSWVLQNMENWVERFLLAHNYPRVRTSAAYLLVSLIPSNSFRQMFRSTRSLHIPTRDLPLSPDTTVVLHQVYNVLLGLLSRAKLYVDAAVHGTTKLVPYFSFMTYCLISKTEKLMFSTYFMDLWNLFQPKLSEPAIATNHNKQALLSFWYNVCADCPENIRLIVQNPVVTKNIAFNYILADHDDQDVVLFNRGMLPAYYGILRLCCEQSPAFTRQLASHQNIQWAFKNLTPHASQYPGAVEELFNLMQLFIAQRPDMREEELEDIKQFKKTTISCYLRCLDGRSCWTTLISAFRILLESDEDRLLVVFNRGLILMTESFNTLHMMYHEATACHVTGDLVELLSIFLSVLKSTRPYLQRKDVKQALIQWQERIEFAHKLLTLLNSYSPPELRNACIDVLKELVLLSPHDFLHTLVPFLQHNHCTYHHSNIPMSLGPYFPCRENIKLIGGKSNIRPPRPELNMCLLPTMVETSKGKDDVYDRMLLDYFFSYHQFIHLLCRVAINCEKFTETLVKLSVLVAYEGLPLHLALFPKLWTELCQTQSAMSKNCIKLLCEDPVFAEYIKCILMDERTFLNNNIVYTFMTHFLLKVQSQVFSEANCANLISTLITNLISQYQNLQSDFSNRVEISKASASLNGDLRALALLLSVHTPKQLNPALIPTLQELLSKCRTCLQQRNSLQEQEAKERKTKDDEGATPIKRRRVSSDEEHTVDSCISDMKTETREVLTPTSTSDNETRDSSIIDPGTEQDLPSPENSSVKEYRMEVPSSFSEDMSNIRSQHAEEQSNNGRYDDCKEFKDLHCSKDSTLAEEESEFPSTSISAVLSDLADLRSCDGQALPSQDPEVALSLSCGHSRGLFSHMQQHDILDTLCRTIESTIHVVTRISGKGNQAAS

CC(=O)Nc1ccc(NC(=O)CCl)cc1
inactive: USP34 -0.128 | USP36 -0.0191 | USP38 0.0936 | USP39 0.432 | USP4 -0.163
